# According to PubChem BioAssay (NCATS):
# Several values for one entry are separate records, joined by “and”; a condition that tells them apart may be missing. Identical values can stand only once. Inconclusive results are not listed. Activity calls are given as the source filed them. The call rests on the fitted dose curve; in most records, active means well fitted curve in the direction sought with a large enough effect; inconclusive means small, poorly fitted or top-dose-only effect, or another doubt; inactive means no such curve, though single readings can be large or run the other way. *1 amine or outer side, *2 acyl side, *3 side chain or, on linkers, in order; H or OH if unused. Where a SMILES comes first, the peptide text is derived from it. Bridges are numbered along the chain shown (N, C = ends). [ ]: non-standard residue; d: D form. The star is where a group is joined. X5 = NC1=N[C@@H]([C@H](N[*:1])C(=O)[*:2])C[C@H](O)N1; ΔAla(Z-3-ureido) = NC(=O)N/C=C(\N)C(=O)O; β3hOrn = NCCC[C@H](N)CC(=O)*; Dap = NC[C@H](N)C(=O)O
# Experiment: qHTS Assay for Identifying Gametocytocidal Compounds (AID 743244);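 on max response: actives lower the fluorescent signal which means gametocytes are killed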
# Conditions: P. falciparum 3D7 stage III-V gametocytes, alamarBlue, 72 h; max response: active compounds read low
# Method in brief: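 Late gametocytes (III–V), P. falciparum 3D7; 72 h drug, then 24 h alamarBlue; resazurin reduction read by fluorescence.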
# On the % scale 0 is the no-effect control and ±100 the full control effect; potency means the concentration at half of the fitted maximal effect.
Structure (SMILES),max response,Potency
O=C(CO)[C@@H](O)[C@H](O)[C@@H](O)C(=O)O,23.9% (inactive),–
Nc1nc2c(c(=O)[nH]1)N(C=O)C(CNc1ccc(C(=O)N[C@@H](CCC(=O)O)C(=O)O)cc1)CN2 (stereo partly drawn),8.32% (inactive),–
O=C(c1cc2ccccc2o1)N1CCN(Cc2ccccc2)CC1,7.29% (inactive),–
O=C[C@H](O)[C@@H](O)[C@@H](O)[C@H](O)CO,-6.65% (inactive),–
Cc1cc(C)c(NC(=O)C[C@H](CC(=O)O)c2cccc3ccccc23)c(C(=O)N2CCC3(CCCC3)CC2)c1,-8.09% (inactive),–
CC(=O)Nc1ccc(NC(=S)NC(=O)c2ccc(C(C)(C)C)cc2)cc1,-8.07% (inactive),–
CCCCCCCCCCCCCCCCCCOCC(COP(=O)([O-])OCC[N+](C)(C)C)OC (stereo not drawn),3.69% (inactive),–
CCc1cn([C@H]2C[C@H](O)[C@@H](CO)O2)c(=O)[nH]c1=O,16.3% (inactive),–
CN1c2c(nc(N)[nH]c2=O)NCC1CNc1ccc(C(=O)NC(CCC(=O)O)C(=O)O)cc1 (stereo not drawn),15.5% (inactive),–
CCOC(=S)SSC(=S)OCC,0.863% (inactive),–
CNC(=O)OCc1cccc(COC(=O)NC)n1,8.67% (inactive),–
O=P(O)(O)OP(=O)(O)O,2.77% (inactive),–
CC(C)(C)c1ccc2c(S(=O)(=O)O)c(C(C)(C)C)ccc2c1,10.3% (inactive) and 35.8% (inactive),–
CC1=C(/C=C/C(C)=C/C=C/C(C)=C/C(=O)Oc2c(C)c(C)c3c(c2C)CC[C@@](C)(CCC[C@H](C)CCC[C@H](C)CCCC(C)C)O3)C(C)(C)CCC1,0.0927% (inactive),–
CC(=O)Oc1cc(C(F)(F)F)ccc1C(=O)O,17% (inactive),–
CCN(CC)CCCC(C)Nc1cc(/C=C/c2ccccc2Cl)nc2cc(Cl)ccc12 (stereo not drawn),–,11.2 µM (active)
CCC(=O)OC(OP(=O)(CCCCc1ccccc1)CC(=O)N1C[C@H](C2CCCCC2)C[C@H]1C(=O)O)C(C)C (stereo partly drawn),15.3% (inactive),–
COc1ccccc1N1CCN(CCCC(=O)c2ccc(F)cc2)CC1,18% (inactive),–
O=C1NC(=O)[C@H]2[C@@H]1[C@@H]1C=C[C@H]2C1,-6.7% (inactive),–

Structure (SMILES),max response,Potency
OC/C=C/c1ccccc1,2.6% (inactive),–
O=C(NNCNNC(=O)c1ccncc1)c1ccncc1,16.9% (inactive),–
CC(C)C1=CC2=CC[C@@H]3[C@](C)(CCC[C@@]3(C)C(=O)O)[C@H]2CC1,-5.77% (inactive),–
Cc1cc(-c2ccc(N=Nc3ccc4c(S(=O)(=O)O)cc(S(=O)(=O)O)c(N)c4c3O)c(C)c2)ccc1N=Nc1ccc2c(S(=O)(=O)O)cc(S(=O)(=O)O)c(N)c2c1O,18.4% (inactive) and 0.953% (inactive),–
C=CC1=C(C(=O)O)N2C(=O)[C@@H](NC(=O)/C(=N\O)c3csc(N)n3)[C@H]2SC1 (stereo in doubt),1.2% (inactive) and 8.54% (inactive),–
NCCC[C@H](N)CC(=O)N[C@H]1CNC(=O)[C@H]([C@H]2C[C@H](O)NC(N)=N2)NC(=O)/C(=C/NC(N)=O)NC(=O)[C@H](CO)NC(=O)[C@H](CO)NC1=O (β3hOrn-[Dap]SS[ΔAla(Z-3-ureido)][X5]; lactam 1-C),13.7% (inactive),–
C=O,20.4% (inactive),–
O=C(O[C@H]1CN2CCC1CC2)N1CCc2ccccc2[C@@H]1c1ccccc1,5.85% (inactive),–
COc1ccc(C(=O)/C(Br)=C\C(=O)O)cc1,20.3% (inactive),–
NCC(O)CC(=O)O (stereo not drawn),10.8% (inactive),–
Cn1c(=O)c2c(ncn2CCOC(=O)C(C)(C)Oc2ccc(Cl)cc2)n(C)c1=O,17.7% (inactive),–
C=C1[C@H](CO)[C@@H](O)C[C@@H]1n1cnc2c(=O)[nH]c(N)nc21,18.1% (inactive),–
O=C(O)[C@@H]1C[C@H](CP(=O)(O)O)CCN1,11.7% (inactive),–
CN=C1C=CC(=C(c2ccc(N(C)C)cc2)c2ccc(N(C)C)cc2)C=C1,–,3.55 µM (active)
NC[C@@H]1CC[C@@H](N)[C@@H](O[C@H]2[C@H](O)[C@@H](O[C@H]3O[C@H](CO)[C@@H](O)[C@H](N)[C@H]3O)[C@H](N)C[C@@H]2N)O1,4.25% (inactive),–
CC(C)CCC[C@@H](C)[C@H]1CC(=O)C2=C3CC[C@H]4C[C@@H](O)CC[C@]4(C)[C@H]3CC[C@@]21C,5.28% (inactive),–
NC(=O)OCC(O)COc1ccc(Cl)cc1 (stereo not drawn),9.36% (inactive),–
CS(=O)(=O)OCC(O)C(O)COS(C)(=O)=O (stereo not drawn),-2.1% (inactive),–
CC1C(=O)CC2C3(C)CCC2(C(C)C(=O)O)C(=O)C13 (stereo not drawn),-7.97% (inactive),–
